Data on eight sequences can be found in article PMC7862700, “An all-to-all approach to the identification of sequence-specific readers for epigenetic DNA modifications on cytosine”.

What all share (experiment): DAPPL (digital affinity profiling via proximity ligation, sequencing); 10 mM Tris-HCl pH 7.5, 50 mM NaCl, 1 mM DTT, 4% glycerol, room temperature, 30 min; GST-TFs on glutathione beads, 16-mer random dsDNA library, 0.1% formaldehyde crosslink after washing; high values mean tight binding
The target of one assay is T1, FEV (Homo sapiens, UniProt Q99581 1-238).
T1 sequence: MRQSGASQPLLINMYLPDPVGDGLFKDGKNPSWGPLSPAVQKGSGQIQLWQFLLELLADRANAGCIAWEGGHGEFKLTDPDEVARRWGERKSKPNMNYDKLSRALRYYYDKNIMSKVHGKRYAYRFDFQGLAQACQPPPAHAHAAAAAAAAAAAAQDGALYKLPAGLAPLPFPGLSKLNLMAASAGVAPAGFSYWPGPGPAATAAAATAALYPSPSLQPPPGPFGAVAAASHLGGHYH
Particulars: protein: recombinant; tags: N-terminal GST; dsDNA, one strand shown. The essentials: (§1)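 After expression in yeast as GST fusions, human transcription factors were bound to glutathione beads, DNA-barcoded and mixed with a tag-only sample. The pools were incubated with 200 nmole of a 16-mer random double-stranded DNA library in Tris/NaCl/DTT/glycerol buffer (30 min, room temperature), washed and crosslinked with 0.1% formaldehyde. Proximity ligation with BsaI/T4 ligase ran for 1 h at 37 °C, before PCR amplification and sequencing on an Illumina NextSeq500. Binding signal is a hexamer's read frequency for a factor divided by its frequency for the tag-only sample.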

For a further assay, the target named is ETV5 (Homo sapiens, UniProt P41161 1-510). Particulars: protein: recombinant; tags: N-terminal GST; dsDNA, one strand shown. The essentials:
as §1

The target in a further assay is HSF1 (Homo sapiens, UniProt Q00613 1-529). The conditions noted are these: protein: recombinant; tags: N-terminal GST; chain copies: 3; dsDNA, one strand shown. The essentials: as §1
A further assay deals with T2, SPIC (Homo sapiens, UniProt Q8N5J4 1-248).
T2 sequence: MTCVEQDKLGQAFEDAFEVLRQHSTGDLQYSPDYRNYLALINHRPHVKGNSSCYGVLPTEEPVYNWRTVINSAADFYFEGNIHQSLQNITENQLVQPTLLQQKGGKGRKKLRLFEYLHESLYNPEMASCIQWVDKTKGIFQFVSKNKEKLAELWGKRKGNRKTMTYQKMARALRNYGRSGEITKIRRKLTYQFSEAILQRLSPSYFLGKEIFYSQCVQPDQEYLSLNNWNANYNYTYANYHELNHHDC
The conditions noted are these: protein: recombinant; tags: N-terminal GST; dsDNA, one strand shown. The essentials: as §1

The next assay addresses ELF4 (Homo sapiens, UniProt Q99607 1-663). Particulars: protein: recombinant; tags: N-terminal GST; dsDNA, one strand shown. The essentials:
as §1

The target of another assay is T3, ELK4 (Homo sapiens, UniProt P28324-2 1-405).
T3 sequence: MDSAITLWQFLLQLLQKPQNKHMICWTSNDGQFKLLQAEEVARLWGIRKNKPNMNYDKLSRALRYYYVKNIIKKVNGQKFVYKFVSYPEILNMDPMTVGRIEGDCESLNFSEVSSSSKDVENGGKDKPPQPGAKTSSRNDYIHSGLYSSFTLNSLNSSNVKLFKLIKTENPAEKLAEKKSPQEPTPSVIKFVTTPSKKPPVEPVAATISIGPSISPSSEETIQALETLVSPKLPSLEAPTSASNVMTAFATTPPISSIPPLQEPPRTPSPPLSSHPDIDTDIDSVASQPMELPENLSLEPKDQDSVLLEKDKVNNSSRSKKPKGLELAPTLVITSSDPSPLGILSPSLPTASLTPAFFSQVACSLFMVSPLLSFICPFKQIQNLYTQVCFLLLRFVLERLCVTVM
Particulars: protein: recombinant; tags: N-terminal GST; dsDNA, one strand shown. The essentials:
as §1

Another assay deals with T4, ETV2 (Homo sapiens, UniProt O00321 1-342).
T4 sequence: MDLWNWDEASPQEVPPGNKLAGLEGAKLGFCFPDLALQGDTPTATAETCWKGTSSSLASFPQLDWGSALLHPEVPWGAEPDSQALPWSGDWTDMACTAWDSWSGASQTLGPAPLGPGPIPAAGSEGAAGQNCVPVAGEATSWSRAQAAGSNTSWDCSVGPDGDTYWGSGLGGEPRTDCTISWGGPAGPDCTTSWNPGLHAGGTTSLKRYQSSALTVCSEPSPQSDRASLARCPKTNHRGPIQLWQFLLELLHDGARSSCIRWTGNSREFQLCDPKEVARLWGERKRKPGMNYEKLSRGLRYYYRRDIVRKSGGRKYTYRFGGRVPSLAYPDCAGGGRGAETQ
Particulars: protein: recombinant; tags: N-terminal GST; dsDNA, one strand shown. The essentials:
as §1

In a further assay the target is T5, ELF3 (Homo sapiens, UniProt P78545 1-371).
T5 sequence: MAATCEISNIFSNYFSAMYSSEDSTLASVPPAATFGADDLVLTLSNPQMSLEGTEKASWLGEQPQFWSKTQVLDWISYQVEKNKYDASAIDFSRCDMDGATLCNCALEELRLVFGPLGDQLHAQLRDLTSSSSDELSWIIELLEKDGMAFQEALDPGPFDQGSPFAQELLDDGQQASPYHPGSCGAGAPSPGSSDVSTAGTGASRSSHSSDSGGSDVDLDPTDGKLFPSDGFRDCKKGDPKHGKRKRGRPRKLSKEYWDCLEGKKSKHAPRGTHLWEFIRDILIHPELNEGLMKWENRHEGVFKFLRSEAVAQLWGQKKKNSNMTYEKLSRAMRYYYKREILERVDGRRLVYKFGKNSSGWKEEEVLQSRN
The conditions noted are these: protein: recombinant; tags: N-terminal GST; dsDNA, one strand shown. The essentials: as §1

The target in a further assay is CRX (Homo sapiens, UniProt O43186 1-299). Particulars: protein: recombinant; tags: N-terminal GST; dsDNA, one strand shown. The essentials:
as §1

For another assay, the target named is ETV1 (Homo sapiens, UniProt P50549 1-477). Particulars: protein: recombinant; tags: N-terminal GST; dsDNA, one strand shown. The essentials:
as §1

Sequence of HSF1 (Q00613 whole entry): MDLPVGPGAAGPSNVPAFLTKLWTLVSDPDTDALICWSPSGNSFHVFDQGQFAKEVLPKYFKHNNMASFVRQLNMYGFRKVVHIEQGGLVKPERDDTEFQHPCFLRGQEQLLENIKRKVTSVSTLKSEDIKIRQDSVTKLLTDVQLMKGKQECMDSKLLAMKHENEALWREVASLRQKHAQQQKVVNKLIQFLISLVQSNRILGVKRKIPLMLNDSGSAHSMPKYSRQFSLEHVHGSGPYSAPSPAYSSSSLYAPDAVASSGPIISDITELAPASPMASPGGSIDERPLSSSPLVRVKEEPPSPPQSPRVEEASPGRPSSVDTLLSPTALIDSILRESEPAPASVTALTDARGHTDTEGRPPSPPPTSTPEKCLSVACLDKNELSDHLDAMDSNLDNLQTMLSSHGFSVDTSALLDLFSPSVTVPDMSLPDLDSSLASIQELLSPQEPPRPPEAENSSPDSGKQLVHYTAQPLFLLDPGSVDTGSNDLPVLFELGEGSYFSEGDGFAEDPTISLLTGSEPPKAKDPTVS
Sequence of ETV5 (P41161 whole entry): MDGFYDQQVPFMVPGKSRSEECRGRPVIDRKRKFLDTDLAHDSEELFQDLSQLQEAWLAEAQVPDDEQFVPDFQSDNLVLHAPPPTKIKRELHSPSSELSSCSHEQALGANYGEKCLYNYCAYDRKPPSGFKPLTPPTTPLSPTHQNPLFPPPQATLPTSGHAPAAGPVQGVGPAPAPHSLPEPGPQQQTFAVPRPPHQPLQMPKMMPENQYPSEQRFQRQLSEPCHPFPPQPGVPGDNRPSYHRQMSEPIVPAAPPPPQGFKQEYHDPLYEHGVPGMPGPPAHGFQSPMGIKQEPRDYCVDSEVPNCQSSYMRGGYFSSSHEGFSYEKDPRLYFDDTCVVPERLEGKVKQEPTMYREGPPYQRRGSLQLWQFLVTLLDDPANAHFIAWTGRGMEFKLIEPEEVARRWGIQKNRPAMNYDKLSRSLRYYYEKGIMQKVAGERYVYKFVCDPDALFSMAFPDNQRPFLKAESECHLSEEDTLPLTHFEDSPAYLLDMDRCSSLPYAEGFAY
Sequence of CRX (O43186 whole entry): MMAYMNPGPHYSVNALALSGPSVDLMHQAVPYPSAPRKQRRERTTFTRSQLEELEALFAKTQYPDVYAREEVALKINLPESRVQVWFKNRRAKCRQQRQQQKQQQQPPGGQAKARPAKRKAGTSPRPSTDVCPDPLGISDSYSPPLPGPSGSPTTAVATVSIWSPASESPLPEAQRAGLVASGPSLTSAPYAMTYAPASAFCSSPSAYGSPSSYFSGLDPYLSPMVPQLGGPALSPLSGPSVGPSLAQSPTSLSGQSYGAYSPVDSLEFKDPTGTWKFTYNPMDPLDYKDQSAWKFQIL
Sequence of ELF4 (Q99607 whole entry): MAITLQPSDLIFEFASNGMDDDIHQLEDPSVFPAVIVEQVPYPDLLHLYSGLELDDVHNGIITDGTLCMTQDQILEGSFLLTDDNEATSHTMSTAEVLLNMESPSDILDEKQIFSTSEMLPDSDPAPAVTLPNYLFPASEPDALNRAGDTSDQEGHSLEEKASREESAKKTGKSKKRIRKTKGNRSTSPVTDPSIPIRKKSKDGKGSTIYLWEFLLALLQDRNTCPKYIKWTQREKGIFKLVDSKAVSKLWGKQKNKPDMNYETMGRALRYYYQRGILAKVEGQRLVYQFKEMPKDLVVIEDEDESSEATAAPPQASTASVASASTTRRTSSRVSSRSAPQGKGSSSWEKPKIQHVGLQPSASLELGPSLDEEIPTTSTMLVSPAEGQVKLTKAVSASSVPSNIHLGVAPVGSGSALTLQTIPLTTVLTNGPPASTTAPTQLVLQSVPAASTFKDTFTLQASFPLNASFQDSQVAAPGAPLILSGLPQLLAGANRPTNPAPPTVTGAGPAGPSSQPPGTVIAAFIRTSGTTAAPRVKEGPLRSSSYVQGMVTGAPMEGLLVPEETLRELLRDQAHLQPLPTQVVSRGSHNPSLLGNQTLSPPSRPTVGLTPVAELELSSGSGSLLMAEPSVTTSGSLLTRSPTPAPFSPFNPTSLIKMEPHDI
Sequence of ETV1 (P50549 whole entry): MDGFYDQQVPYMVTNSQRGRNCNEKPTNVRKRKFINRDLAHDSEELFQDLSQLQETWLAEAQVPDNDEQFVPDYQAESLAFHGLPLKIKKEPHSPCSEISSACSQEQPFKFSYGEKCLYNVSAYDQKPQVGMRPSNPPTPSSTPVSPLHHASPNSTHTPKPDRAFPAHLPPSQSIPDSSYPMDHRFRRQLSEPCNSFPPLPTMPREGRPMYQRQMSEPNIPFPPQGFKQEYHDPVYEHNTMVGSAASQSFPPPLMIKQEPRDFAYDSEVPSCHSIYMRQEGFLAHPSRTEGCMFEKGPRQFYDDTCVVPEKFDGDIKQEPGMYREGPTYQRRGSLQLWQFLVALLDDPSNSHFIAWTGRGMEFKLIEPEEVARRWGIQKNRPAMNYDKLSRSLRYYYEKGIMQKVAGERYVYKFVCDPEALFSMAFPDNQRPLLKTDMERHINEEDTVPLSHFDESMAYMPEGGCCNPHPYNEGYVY

In the case of ATCTTG, the binding signal with FEV was 1.33 fold enrichment (6-mer frequency, TF over GST control); with ETV5 it was 1.2 fold enrichment (6-mer frequency, TF over GST control); in the assay with HSF1 it was 1.43 fold enrichment (6-mer frequency, TF over GST control); in the assay with SPIC it was 1.39 fold enrichment (6-mer frequency, TF over GST control); in the assay with ELF4, 1.33 fold enrichment (6-mer frequency, TF over GST control); with ELK4, 1.39 fold enrichment (6-mer frequency, TF over GST control). Besides, the binding signal in the assay with ETV2 is 1.35 fold enrichment (6-mer frequency, TF over GST control); with ELF3, 1.5 fold enrichment (6-mer frequency, TF over GST control); in the assay with CRX, 1.54 fold enrichment (6-mer frequency, TF over GST control); with ETV1 it was 1.25 fold enrichment (6-mer frequency, TF over GST control).
CGATGG: the binding signal in the assay with FEV was 1.23 fold enrichment (6-mer frequency, TF over GST control); with ETV5, 1.28 fold enrichment (6-mer frequency, TF over GST control); in the assay with HSF1, 1.36 fold enrichment (6-mer frequency, TF over GST control); in the assay with SPIC it was 1.31 fold enrichment (6-mer frequency, TF over GST control); with ELF4, 1.36 fold enrichment (6-mer frequency, TF over GST control); with ELK4, 1.46 fold enrichment (6-mer frequency, TF over GST control). In addition, the binding signal with ETV2 is 1.34 fold enrichment (6-mer frequency, TF over GST control); with ELF3, 1.15 fold enrichment (6-mer frequency, TF over GST control); with CRX, 1.14 fold enrichment (6-mer frequency, TF over GST control); with ETV1, 1.41 fold enrichment (6-mer frequency, TF over GST control).
Turning to AAATGA, the binding signal with FEV is 1.26 fold enrichment (6-mer frequency, TF over GST control); with ETV5, 1.32 fold enrichment (6-mer frequency, TF over GST control); in the assay with HSF1 it was 1.12 fold enrichment (6-mer frequency, TF over GST control); in the assay with SPIC, 1.54 fold enrichment (6-mer frequency, TF over GST control); with ELF4, 1.29 fold enrichment (6-mer frequency, TF over GST control); in the assay with ELK4 it was 1.29 fold enrichment (6-mer frequency, TF over GST control). Besides, the binding signal is 1.36 fold enrichment (6-mer frequency, TF over GST control) with ETV2; 1.41 fold enrichment (6-mer frequency, TF over GST control) in the assay with ELF3; 1.16 fold enrichment (6-mer frequency, TF over GST control) in the assay with CRX; 1.29 fold enrichment (6-mer frequency, TF over GST control) in the assay with ETV1.
In the case of ATCCGC, the binding signal was 2.09 fold enrichment (6-mer frequency, TF over GST control) with FEV; 1.78 fold enrichment (6-mer frequency, TF over GST control) with ETV5; 1.58 fold enrichment (6-mer frequency, TF over GST control) with HSF1; 1.68 fold enrichment (6-mer frequency, TF over GST control) in the assay with SPIC; 1.65 fold enrichment (6-mer frequency, TF over GST control) with ELF4; 1.6 fold enrichment (6-mer frequency, TF over GST control) in the assay with ELK4. In addition, the binding signal in the assay with ETV2 was 1.9 fold enrichment (6-mer frequency, TF over GST control); in the assay with ELF3, 1.62 fold enrichment (6-mer frequency, TF over GST control); with CRX, 2.06 fold enrichment (6-mer frequency, TF over GST control); with ETV1, 1.8 fold enrichment (6-mer frequency, TF over GST control).
Consider TATACG, for which the binding signal with FEV is 1.18 fold enrichment (6-mer frequency, TF over GST control); with ETV5, 1.25 fold enrichment (6-mer frequency, TF over GST control); with HSF1 it was 1.27 fold enrichment (6-mer frequency, TF over GST control); in the assay with SPIC, 1.1 fold enrichment (6-mer frequency, TF over GST control); with ELF4 it was 1.31 fold enrichment (6-mer frequency, TF over GST control); in the assay with ELK4, 1.14 fold enrichment (6-mer frequency, TF over GST control). Besides, the binding signal with ETV2 is 1.15 fold enrichment (6-mer frequency, TF over GST control); with ELF3, 1.26 fold enrichment (6-mer frequency, TF over GST control); with CRX, 1.39 fold enrichment (6-mer frequency, TF over GST control); in the assay with ETV1, 1.32 fold enrichment (6-mer frequency, TF over GST control).
Turning to GTTCTA, the binding signal with FEV was 1.26 fold enrichment (6-mer frequency, TF over GST control); in the assay with ETV5 it was 1.18 fold enrichment (6-mer frequency, TF over GST control); with HSF1 it was 2.94 fold enrichment (6-mer frequency, TF over GST control); with SPIC, 1.37 fold enrichment (6-mer frequency, TF over GST control); in the assay with ELF4, 1.31 fold enrichment (6-mer frequency, TF over GST control); with ELK4 it was 1.2 fold enrichment (6-mer frequency, TF over GST control). The binding signal in the assay with ETV2 was 1.17 fold enrichment (6-mer frequency, TF over GST control); with ELF3 it was 1.27 fold enrichment (6-mer frequency, TF over GST control); with CRX it was 1.59 fold enrichment (6-mer frequency, TF over GST control); with ETV1, 1.11 fold enrichment (6-mer frequency, TF over GST control).
Consider CCTGTT, for which the binding signal in the assay with FEV is 1.67 fold enrichment (6-mer frequency, TF over GST control); in the assay with ETV5, 1.79 fold enrichment (6-mer frequency, TF over GST control); in the assay with HSF1 it was 1.2 fold enrichment (6-mer frequency, TF over GST control); with SPIC, 1.91 fold enrichment (6-mer frequency, TF over GST control); with ELF4, 1.72 fold enrichment (6-mer frequency, TF over GST control); with ELK4, 1.55 fold enrichment (6-mer frequency, TF over GST control). For the same sequence, the binding signal was 1.62 fold enrichment (6-mer frequency, TF over GST control) in the assay with ETV2; 1.62 fold enrichment (6-mer frequency, TF over GST control) with ELF3; 1.21 fold enrichment (6-mer frequency, TF over GST control) with CRX; 1.69 fold enrichment (6-mer frequency, TF over GST control) with ETV1.
Regarding GCTTTA, the binding signal was 1.04 fold enrichment (6-mer frequency, TF over GST control) with FEV; 1.06 fold enrichment (6-mer frequency, TF over GST control) with ETV5; 1.25 fold enrichment (6-mer frequency, TF over GST control) with HSF1; 1.13 fold enrichment (6-mer frequency, TF over GST control) with SPIC; 1.14 fold enrichment (6-mer frequency, TF over GST control) in the assay with ELF4; 1.2 fold enrichment (6-mer frequency, TF over GST control) with ELK4. The binding signal was 1.16 fold enrichment (6-mer frequency, TF over GST control) with ETV2; 1.13 fold enrichment (6-mer frequency, TF over GST control) with ELF3; 1.81 fold enrichment (6-mer frequency, TF over GST control) with CRX; 1.06 fold enrichment (6-mer frequency, TF over GST control) with ETV1.
